# Data published in PubChem BioAssay (Tox21).
# “And” between values parts separate entries of the source, which are not always exact repeats. Equal entries are not always repeated. Results filed as inconclusive are left out. Some structures have more than one record in an assay (separate samples or runs), and their calls can disagree. The source made the active and inactive calls. Calls come from the whole dose curve; as a rule, active = well fitted inhibition curve with a large enough effect in the signal ratio in the repeat runs; inconclusive = weak or mixed curves, or effect the other way; inactive = flat fitted curve, though single readings scatter; the % refers to the signal ratio.
# Experiment: qHTS assay for small molecule disruptors of the mitochondrial membrane potential (AID 720635)
# Conditions: HepG2 mitochondrial membrane potential, Mito-MPS dye ratio; series mostly up to 83.2 µM; ratio activity, negative = MMP loss: at the top concentration
# Excerpt: U.S. Tox21 Program National Center for Advancing Translational Sciences [NCATS] NIH Chemical Genomics Center [NCGC] U.S. Environmental Protection Agency [EPA] National Institutes of Environmental Health Sciences [NIEHS] National Toxicology Program [NTP] U.S. Food and Drug Administration [FDA] Tox21 Assay Overview: Mitochondrial membrane potential (MMP), one of the parameters for mitochondrial function, is generated by mitochondrial electron transport chain that creates an electrochemical gradient by a series of redox reactions. This gradient drives the synthesis of ATP, a crucial molecule for various cellular processes. Measuring MMP in living cells is commonly used to assess the effect of chemicals on mitochondrial function. […] The dye accumulates in the mitochondria of healthy cells as aggregates, with red fluorescence. The mitochondrial potential collapses and the dye can no longer accumulate in the mitochondria and remains in the cytoplasm in monomers, with green fluorescence.
# Tox21 Assay Protocol Summary: 2,000 HepG2 cells in 5 uL/well were dispensed into black, clear-bottom 1536-well plates using a Multidrop Combi (Thermo Scientific) dispenser. The assay plates were incubated overnight at 37C to allow cells to attach to the wells, followed by the transfer of 23 nL compound or DMSO vehicle by a pin tool (Kalypsys). The plates were incubated for 1 hr at 37C and 5% CO2, followed by the addition of 5 uL of 2X Mito-MPS dye (BD Biosciences) into each well using Flying Reagent Dispenser (Aurora Discovery) and then following 30 min incubation at 37C. Fluorescence intensity (490nm excitation and 535nm emission for monomers; and 540nm excitation and 590nm emissions for aggregates) was measured using an Envision plate reader.
# % is set by controls: 0 for no effect and ±100 for the full control effect; potency is the fitted concentration of half-maximal effect.
SMILES,"ratio activity, negative = MMP loss",Potency
CC(=O)OC1CC(C)OC(C)O1 (stereo not given),-4.33% (inactive),
CCOC(=O)c1ccc(N)cc1,,inactive
CC(=O)OCc1ccccc1,7.08% (inactive),
CCOC(=O)n1ccn(C)c1=S,5.85% [at 39.1 µM] (inactive),
CNC(=S)N(C)C,5.7% [at 95.3 µM] (inactive),
O=c1[nH]cnc2[nH]ncc12,-14.6% [at 95.3 µM] (inactive),
CCCOC(=O)c1ccccc1,-10.9% (inactive),
CN(C)c1ccc(Cc2ccc(N(C)C)cc2)cc1,,54.7 µM (active) and inactive
Cc1ccc(C(C)C)c(O)c1,,24.3 µM (active)
O=[N+]([O-])c1ccc2nc[nH]c2c1,,27.3 µM (active)
CC(=O)OCc1ccco1,-10.6% (inactive),
c1ccc(Oc2ccccc2)cc1,,inactive
Nc1nc(N)nc(-c2ccccc2)n1,,inactive
COc1ccc(N)c(C)c1,,inactive
OCc1cccc(Oc2ccccc2)c1,,54.5 µM (active)
CC(C)(C)c1cc(Cc2cc(C(C)(C)C)c(O)c(C(C)(C)C)c2)cc(C(C)(C)C)c1O,10.7% (inactive),
CCCCCCCO,,inactive
O=C(O)CCCCCCCCC(=O)O,,inactive
O=C1c2ccccc2CCc2ccccc21,,31.3 µM (active)
CC(=O)CC(C)(C)O,3.09% (inactive),

SMILES,"ratio activity, negative = MMP loss",Potency
CCCCCCO,,inactive
CCCCCCCCCCCCCCCC(=O)OC(C)C,,inactive
CCCCCCCCCCN,,inactive
COCCOC(=O)c1ccccc1C(=O)OCCOC,,inactive
CC(CCO)CC(C)(C)C (stereo not given),,inactive
CCO[Si](CCCN)(OCC)OCC,16.5% (inactive),
CC(=O)CCC=C(C)C,8.7% [at 95.3 µM] (inactive),
COCCCN,,inactive
CC(CCl)OP(=O)(OC(C)CCl)OC(C)CCl (stereo not given),38.8% (inactive),
CC(O)CC(C)(C)O (stereo not given),13.9% [at 95.3 µM] (inactive),
O=C(OCC1CCC2OC2C1)C1CCC2OC2C1 (stereo not given),,inactive
O=C(O)c1ccc(S(=O)(=O)N(Cl)Cl)cc1,-11.1% (inactive),
COC(=O)c1cccnc1,12% (inactive),
C[Si]1(C)O[Si](C)(C)O[Si](C)(C)O[Si](C)(C)O1,,inactive
CN/C(=C\[N+](=O)[O-])NCCSCc1csc(CN(C)C)n1,9.48% [at 39.1 µM] (inactive),
Nc1ccc(Cl)c(N)c1,,68.8 µM (active)
CC(C)OC(=O)COc1ccc(Cl)cc1Cl,,inactive
CC1(C)NC(=O)NC1=O,-9.38% [at 95.3 µM] (inactive),
CC(C)CC(C)O (stereo not given),27.2% (inactive),
O=C(O)c1cc2ccccc2cc1O,,54.1 µM (active) and 54.5 µM (active)
